# High-throughput results (PubChem)
# Rtt109 HAT inh = blocks Candida albicans Rtt109/Vps75 acetyltransferase activity | Q5AAJ8 | purified Rtt109/Vps75, ThioGlo CoA-SH fluorescence, 4 h | inhibition, % at 34.9 µM | 330,000 tested, 0.16% active;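 active = inhibition of at least 50% in every replicate; inconclusive = best replicate reaches 50% inhibition but some replicates fall short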
# Target sequence (Q5AAJ8 whole entry, looked up): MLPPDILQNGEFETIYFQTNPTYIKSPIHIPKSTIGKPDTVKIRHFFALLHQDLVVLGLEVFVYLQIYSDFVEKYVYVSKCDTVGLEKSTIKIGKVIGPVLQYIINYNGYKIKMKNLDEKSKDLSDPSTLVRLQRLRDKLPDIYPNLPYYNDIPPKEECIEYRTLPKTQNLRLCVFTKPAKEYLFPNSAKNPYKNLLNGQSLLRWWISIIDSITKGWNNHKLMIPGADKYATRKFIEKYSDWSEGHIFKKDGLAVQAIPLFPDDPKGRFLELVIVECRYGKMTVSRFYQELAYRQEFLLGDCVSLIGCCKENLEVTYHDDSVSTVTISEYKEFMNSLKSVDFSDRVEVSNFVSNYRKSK
# Glyco luc inh = N-linked glycosylation inhibition | reporter increase, % at 12.5 µM | D54 ERlucT glycosylation luciferase reporter, 24 h; percent of 100 nM tunicamycin response | 360,000 tested, 0.23% active;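 active = mean luciferase reporter signal, scaled so untreated is 0 and the glycosylation-blocking control 100, at or above a set limit in every replicate; inconclusive = mean reaches the limit but not every replicate does; inactive = mean below the limit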;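 note: luciferase carries N-glycosylation sites so blocking glycosylation raises the light; 0% = median of neutral control wells and 100% = median of 100 nM tunicamycin wells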
# PglD DTNB = inhibitors of Campylobacter jejuni PglD acetyltransferase; inhibition, % at 12.5 µM; 360,000 tested, 0.098% active; AID 602405; purified PglD enzyme, DTNB colorimetric CoA detection; in the data active = inhibition above about 16%, passing the limit was not always enough; inconclusive = no clear call, values can overlap the other calls
# DENV2 CPE = inhibitors of DENV2 cytopathic effect | DENV2-infected cells, cytopathic effect rescue, plate reader | CPE inhibition, % at 9.99 µM | 350,000 tested, 1.7% active; in the data active = CPE inhibition above about 20%, passing the limit was not always enough; inconclusive = no clear call, values can overlap the other calls; tested in BHK-21 cells;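 note: 0% = median of neutral control wells and 100% = median of positive control wells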
# Starred values were filed as active, the others as inactive; ? = inconclusive; . = not tested or not shown; ! = not active in a repeat. Only a selection was taken, and hits are over-represented in it overall.
SMILES,Rtt109 HAT inh,Glyco luc inh,PglD DTNB,DENV2 CPE
COc1ccc(S(=O)(=O)Nc2ccc3c(c2)C(=O)N([C@@H](C)CO)C[C@H](C)[C@H](CN(C)S(=O)(=O)c2ccc(F)cc2)O3)cc1,8.3,-1.6,-0.6,30.7*!
CO[C@H]1CN(C)C(=O)c2ccc(NC(=O)NC(C)C)cc2OC[C@H](C)N(Cc2ccccn2)C[C@H]1C,.,.,0.3,5.4
CCC(=O)N1CC2(C1)[C@@H](c1ccccc1)[C@@H](CO)N2Cc1ccccc1OC,.,.,.,-10.5
O=C(Nc1cc(Cl)cc(Cl)c1)C(c1ccccc1)N1CCCCC1 (centres undefined),9.5,-4.1,.,.
CC(C)(C)C1CCc2c(sc(NC(=O)CSc3nnc(-c4ccccc4)o3)c2C#N)C1 (centres undefined),56.2*,1.9,-1.9,.
COc1ccc2c3c(n(C)c2c1)[C@@H](CO)N(CC1CCCC1)CC31CCN(C(C)=O)CC1,.,.,.,4.2
CCOC(=O)C1CCCN(c2cc(=O)n(C3CCCCC3)c(=O)[nH]2)C1 (centres undefined),58.6*,0.3,.,3.9
COc1ccc(S(=O)(=O)N(C)C[C@H]2Oc3ccc(NS(=O)(=O)c4ccc(F)cc4)cc3CC(=O)N([C@@H](C)CO)C[C@@H]2C)cc1,.,.,.,76.7*
O=C(Nc1ccc(F)c(Cl)c1)Nn1cnnc1,21.4,-2.2,5.2,76.1*
O=C(Cc1ccccc1)c1ccc(O)cc1O,1.5,2.0,.,-6.7
C[C@H](CO)N1C[C@H](C)[C@@H](CN(C)C(=O)Nc2cccc3ccccc23)Oc2ccc(NS(C)(=O)=O)cc2CC1=O,.,.,.,-5.1
C[C@@H]1CN([C@@H](C)CO)C(=O)c2cc(NC(=O)c3ccncc3)ccc2O[C@@H](C)CCCCO[C@@H]1CN(C)C,.,.,-0.9,-10.9
CCN(CC(=O)NCc1cccs1)C(=O)/C=C/c1ccc(OC)cc1OC,8.4,2.0,5.0,30.4*
Cc1ccccc1CN1C(=O)CN(S(C)(=O)=O)CC1(C)C(=O)Nc1c(C)cccc1C (centres undefined),.,.,.,0.9
C[C@@H]1CN([C@H](C)CO)C(=O)c2cc(C#Cc3ccccc3F)cnc2O[C@H]1CN(C)C(=O)C1CCOCC1,.,.,7.1,34.7*
CN1C[C@H]2[C@@H](c3ccccc31)[C@@H](CO)N2C(=O)C1CCCC1,.,.,-5.6,26.7*
C[C@@H]1CN([C@H](C)CO)C(=O)c2cc(C#C[C@@H](C)O)cnc2O[C@@H]1CN(C)C(=O)c1ccc(F)cc1,.,.,4.1,6.9
CNC(=O)C[C@@H]1CC[C@@H]2[C@@H](COc3ccc(NC(=O)c4ccc(F)c(F)c4)cc3C(=O)N2C)O1,.,.,0.7,-2.7
C/C=C/c1ccc([C@H]2[C@@H](CO)N3C(=O)CN(C(=O)c4cccc(F)c4)C[C@@H]23)cc1,.,.,.,33.3*
COc1ccc2c3c(n(C)c2c1)[C@@H](CO)N(CC1CC1)CC31CCN(C(=O)c2ccc(F)cc2)CC1,.,.,.,15.3
Cn1c(-c2ccccc2)c(/C=N/NC(=O)c2cccnc2)c2ccccc21,-69.0,46.9*,.,-1.2
COc1ccc2c3c(n(C)c2c1)[C@@H](CO)N(Cc1ccccc1)CC31CCN(C)CC1,.,.,.,56.5*
C[C@H](CO)N1C[C@H](C)[C@@H](CN(C)C(=O)Nc2cccc3ccccc23)Oc2ccc(NC(=O)CCC(F)(F)F)cc2CC1=O,.,.,-2.4,7.4
COc1ccc(S(=O)(=O)Nc2cccc3c2O[C@H](CN(C)S(=O)(=O)c2cn(C)cn2)[C@H](C)CN([C@H](C)CO)C3=O)cc1,.,.,-0.5,-7.2
O=C(Nc1nc(-c2ccc([N+](=O)[O-])cc2)cs1)C1=COCCO1,.,-1.8,-1.0,41.8*
SMILES,Rtt109 HAT inh,Glyco luc inh,PglD DTNB,DENV2 CPE
CN1CCN(C(c2ccc(Br)cc2)c2cc(Cl)c3cccnc3c2O)CC1 (centres undefined),1.9,37.0*,0.1,3.9
O=C(C[C@H]1C[C@H]2c3cc(NC(=O)Nc4ccccc4)ccc3O[C@H]2[C@H](CO)O1)NCc1ccncc1,.,.,-3.2,62.2*
COc1ccc(CN(C)C[C@H]2Oc3c(NC(=O)c4ccc(-c5nccs5)cc4)cccc3C(=O)N([C@@H](C)CO)C[C@@H]2C)cc1,.,.,-2.1,22.0*
COc1ccccc1/C=C/C(=O)/C=C/c1ccccc1O,-1.6,38.7*,2.0,13.6
COc1ccc2c3c([nH]c2c1)[C@@H](CO)N(C(=O)C1CCCC1)CC31CCN(S(C)(=O)=O)CC1,.,.,.,1.0
N#C[C@H]1[C@@H](c2ccc(C#Cc3ccccc3F)cc2)[C@H](CO)N1C(=O)C1CCC1,.,.,-5.5,11.9
O=C(C1CCCCC1)N1CC2(C1)[C@H](c1ccccc1)[C@H](CO)N2C(=O)c1cccnc1,.,.,.,27.7*
C[C@H]1CCCCO[C@H](CN(C)S(=O)(=O)c2ccccc2)[C@@H](C)CN([C@@H](C)CO)C(=O)c2cc(NS(=O)(=O)c3ccc(Cl)cc3)ccc2O1,.,.,5.5,0.9
COc1ccccc1C#Cc1ccc2c(c1)[C@@H]1[C@@H](CCN1S(=O)(=O)c1ccc(F)cc1)[C@@H](CO)N2,.,.,.,29.3*
C[C@@H]1CCCCO[C@H](CN(C)Cc2ccc(Cl)c(Cl)c2)[C@@H](C)CN([C@@H](C)CO)C(=O)c2cc(NS(=O)(=O)c3ccccc3)ccc2O1,.,.,3.2,24.2*
N#Cc1c(N)n(CCc2ccc(F)cc2)c2nc3ccccc3nc12,2.6,58.2*,-2.5,.
CN1C(=O)c2cc(NS(=O)(=O)c3cccc(F)c3)ccc2OC[C@H]2O[C@@H](CC(=O)O)CC[C@@H]21,.,.,-0.1,71.2*
Cc1cc(NC(=O)CSc2ccc(-c3nc4cc(C)c(C)cc4[nH]3)cn2)no1,-26.3,44.2*,-0.7,.
C[C@H](CO)N1C[C@H](C)[C@@H](CN(C)Cc2ccccc2)Oc2ccc(NS(=O)(=O)c3cn(C)cn3)cc2C1=O,.,.,-1.9,-8.9
CN1C(=O)c2cc(NC(=O)c3cccc(F)c3)ccc2OC[C@H]2O[C@@H](CC(=O)NCC3CC3)CC[C@H]21,.,.,.,20.6*
COc1ccc(NC(=O)Nc2cccc3c2O[C@H](CN(C)Cc2ccccc2)[C@H](C)CN([C@H](C)CO)C3=O)cc1,.,.,1.3,29.5*
C[C@@H]1CN([C@H](C)CO)C(=O)c2cc(NS(C)(=O)=O)ccc2O[C@@H](C)CCCCO[C@@H]1CN(C)C(=O)c1ccncc1,.,.,-4.0,-0.4
Cc1ccc2ncccc2c1,2.6,-0.8,-4.1,54.5*
O=C(CNC(=O)c1ccncc1)N/N=C/c1cccc([N+](=O)[O-])c1,51.5*,1.4,.,4.2
Cc1ccc(N2CC(O)Cn3c2nc2c3c(=O)n(C)c(=O)n2C)cc1 (centres undefined),2.8,0.5,2.3,-4.7
C[C@@H]1CN([C@H](C)CO)C(=O)c2cc(NS(=O)(=O)c3ccc(Cl)cc3)ccc2O[C@@H]1CN(C)Cc1ccccc1,.,.,0.6,41.9*
O=C(C[C@@H]1CC[C@@H](NC(=O)C2CCC2)[C@@H](CO)O1)NC1CCC1,.,.,0.1,-7.1
COCC(=O)Nc1ccc2c(c1)[C@@H]1C[C@@H](CC(=O)NCc3cc(F)ccc3F)O[C@H](CO)[C@@H]1O2,.,.,-3.2,-10.5
Cc1ccc(S(=O)(=O)N[C@H]2CC[C@H](CCNC(=O)c3ccc4c(c3)OCO4)O[C@H]2CO)cc1,.,.,2.3,1.0
CCC(=O)Nc1cc(C)c(OC)c(C)c1,51.5*,1.5,.,12.1
O=C(C[C@H]1CC[C@H]2[C@@H](COC[C@H](O)CN2C(=O)c2ccccc2F)O1)NCc1ccc(Cl)c(Cl)c1,.,.,-0.5,1.4
